Assay results taken from ChEMBL document CHEMBL3988442, “University of Dundee, Small-Polar-MMV Screening Library” (2021).
For some of these results: Results with a measured potency or affinity are listed apart.

Key:
Set-up in all cases: scale not given: direction of the effect not stated beside the values
[1] = molecular target: Protein translocase subunit SecA (Escherichia coli (strain K12)) (UniProt P10408); experiment: Assay to Identify E. coli SecA ATPase Inhibitors; format: functional; settings: 30 µM
[2] = molecular target: T1, Ubiquitin-activating enzyme e1, putative (Leishmania donovani (strain BPK282A1)) (UniProt E9BSI1); experiment: Leishmania donovani Ubiquitin Activating Enzyme (LdE1); format: functional; settings: 30 µM
T1 sequence (whole entry): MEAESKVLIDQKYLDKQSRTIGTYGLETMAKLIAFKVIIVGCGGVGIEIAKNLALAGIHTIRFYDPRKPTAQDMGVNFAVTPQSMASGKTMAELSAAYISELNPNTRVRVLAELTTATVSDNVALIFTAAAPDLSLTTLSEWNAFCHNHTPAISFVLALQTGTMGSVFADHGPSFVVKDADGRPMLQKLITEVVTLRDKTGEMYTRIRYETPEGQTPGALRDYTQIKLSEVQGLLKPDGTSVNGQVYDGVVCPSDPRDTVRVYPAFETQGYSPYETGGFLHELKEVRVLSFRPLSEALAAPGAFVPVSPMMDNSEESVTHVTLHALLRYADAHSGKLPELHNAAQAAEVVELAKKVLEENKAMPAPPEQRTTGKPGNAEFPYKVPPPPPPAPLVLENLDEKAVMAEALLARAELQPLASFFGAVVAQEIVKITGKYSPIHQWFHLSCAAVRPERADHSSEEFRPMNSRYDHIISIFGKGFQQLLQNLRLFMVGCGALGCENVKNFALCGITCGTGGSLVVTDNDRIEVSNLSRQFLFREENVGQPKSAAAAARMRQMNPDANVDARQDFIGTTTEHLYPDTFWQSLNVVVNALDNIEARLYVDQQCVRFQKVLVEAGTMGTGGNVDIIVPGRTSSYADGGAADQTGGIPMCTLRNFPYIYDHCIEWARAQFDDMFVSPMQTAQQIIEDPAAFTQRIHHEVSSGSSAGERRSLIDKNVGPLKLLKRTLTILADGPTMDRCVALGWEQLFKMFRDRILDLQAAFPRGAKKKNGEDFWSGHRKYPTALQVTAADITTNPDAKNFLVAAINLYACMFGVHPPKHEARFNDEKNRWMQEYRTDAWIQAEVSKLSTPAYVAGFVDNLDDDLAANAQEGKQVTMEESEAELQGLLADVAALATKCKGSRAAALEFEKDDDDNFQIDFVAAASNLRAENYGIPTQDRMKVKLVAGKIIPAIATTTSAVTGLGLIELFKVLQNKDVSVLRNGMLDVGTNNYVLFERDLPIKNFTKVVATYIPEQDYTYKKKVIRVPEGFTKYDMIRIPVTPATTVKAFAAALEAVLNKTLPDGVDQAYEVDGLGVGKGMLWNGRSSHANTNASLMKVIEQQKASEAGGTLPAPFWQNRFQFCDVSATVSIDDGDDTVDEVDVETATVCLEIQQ

[3] = molecular target: T2, Aspartate--tRNA(Asp/Asn) ligase (Mycobacterium tuberculosis (strain ATCC 25618 / H37Rv)) (UniProt P9WFW3); experiment: Assay for Asp RNA synthetase-1 from Mycobacterium tuberculosis; format: functional; settings: 30 µM; note: in the data most compounds retested in dose-response had high values
T2 sequence (whole entry): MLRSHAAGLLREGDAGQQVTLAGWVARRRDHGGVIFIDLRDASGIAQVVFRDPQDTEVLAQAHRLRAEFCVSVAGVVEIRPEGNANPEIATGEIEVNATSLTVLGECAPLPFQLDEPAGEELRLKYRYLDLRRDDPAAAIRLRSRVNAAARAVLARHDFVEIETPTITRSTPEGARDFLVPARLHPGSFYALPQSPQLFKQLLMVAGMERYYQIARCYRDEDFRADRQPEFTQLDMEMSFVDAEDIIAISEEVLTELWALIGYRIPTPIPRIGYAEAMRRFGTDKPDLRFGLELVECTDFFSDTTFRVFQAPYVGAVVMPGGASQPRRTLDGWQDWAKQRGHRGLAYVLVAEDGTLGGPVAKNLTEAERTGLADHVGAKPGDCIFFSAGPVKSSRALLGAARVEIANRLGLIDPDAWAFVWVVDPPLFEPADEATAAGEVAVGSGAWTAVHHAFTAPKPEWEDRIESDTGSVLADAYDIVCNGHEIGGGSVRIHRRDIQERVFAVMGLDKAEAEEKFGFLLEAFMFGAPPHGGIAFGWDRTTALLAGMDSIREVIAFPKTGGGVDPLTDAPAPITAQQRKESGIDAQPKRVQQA

[4] = molecular target: Sialic acid-binding Ig-like lectin 9 (Homo sapiens) (UniProt Q9Y336); experiment: Hs-Siglec9 ALPHAscreen SOP 20170721; settings: 10 µM
[5] = tested on: Trypanosoma cruzi; experiment: Trypanosoma cruzi phosphomannomutase and mannose-1-phosphate guanylyltransferase assay; format: functional; settings: 10 µM
[6] = molecular target: T3, Arginase-2, mitochondrial (Homo sapiens) (UniProt P78540); experiment: in vitro enzyme assay to detect the production of urea directly proportional to the activity of Arginase II; format: functional; settings: 33.3 µM; note: in the data most compounds retested in dose-response had high values
T3 sequence (whole entry): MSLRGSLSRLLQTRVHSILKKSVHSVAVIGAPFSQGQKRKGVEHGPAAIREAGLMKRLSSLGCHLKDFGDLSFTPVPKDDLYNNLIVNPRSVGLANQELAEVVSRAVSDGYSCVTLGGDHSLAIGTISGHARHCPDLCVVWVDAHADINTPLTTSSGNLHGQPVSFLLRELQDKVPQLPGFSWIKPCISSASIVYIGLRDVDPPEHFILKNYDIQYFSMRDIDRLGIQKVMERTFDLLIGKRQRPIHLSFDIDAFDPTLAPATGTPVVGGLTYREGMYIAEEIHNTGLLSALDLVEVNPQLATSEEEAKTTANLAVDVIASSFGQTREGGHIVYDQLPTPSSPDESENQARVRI

[7] = molecular target: T4, Proteasome subunit beta (Trypanosoma cruzi) (UniProt O96673); experiment: Trypanosoma cruzi proteasome chymotrypsin-like activity (TcProtChymo) assay.; note: in the data most compounds retested in dose-response had high values; format: functional; settings: 9.37 µM
T4 sequence (whole entry): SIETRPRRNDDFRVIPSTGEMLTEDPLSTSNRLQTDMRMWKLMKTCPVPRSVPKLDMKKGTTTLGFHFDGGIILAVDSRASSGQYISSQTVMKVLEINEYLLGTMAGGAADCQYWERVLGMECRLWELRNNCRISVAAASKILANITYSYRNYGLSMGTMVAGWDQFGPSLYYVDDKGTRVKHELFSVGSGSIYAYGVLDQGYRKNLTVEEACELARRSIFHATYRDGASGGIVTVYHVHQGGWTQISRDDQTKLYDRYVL

[8] = species: Homo sapiens; experiment: To identify inhibition of the IFN signalling (Jak-Stat) pathway via expression of an eGFP reporter gene under the control of an IFN-stimulated response element (ISRE) containing MxA promoter.; format: functional; settings: 30 µM
[9] = molecular target: Shiga toxin 2 (Escherichia coli O157:H7) (UniProt P09385+P09386); experiment: E. coli 0.157:H7 Shiga Toxin SOP - stx2 screening assay; format: functional; settings: 30 µM
[10] = molecular target: T5, Tyrosyl-tRNA synthetase, putative (Trypanosoma cruzi (strain CL Brener)) (UniProt Q4DSP6); experiment: Trypanosoma cruzi tyrosyl tRNA synthetase (TcYRS) _High Tyrosine SOP; format: functional; settings: 30 µM; note: in the data most compounds retested in dose-response had high values
T5 sequence (whole entry): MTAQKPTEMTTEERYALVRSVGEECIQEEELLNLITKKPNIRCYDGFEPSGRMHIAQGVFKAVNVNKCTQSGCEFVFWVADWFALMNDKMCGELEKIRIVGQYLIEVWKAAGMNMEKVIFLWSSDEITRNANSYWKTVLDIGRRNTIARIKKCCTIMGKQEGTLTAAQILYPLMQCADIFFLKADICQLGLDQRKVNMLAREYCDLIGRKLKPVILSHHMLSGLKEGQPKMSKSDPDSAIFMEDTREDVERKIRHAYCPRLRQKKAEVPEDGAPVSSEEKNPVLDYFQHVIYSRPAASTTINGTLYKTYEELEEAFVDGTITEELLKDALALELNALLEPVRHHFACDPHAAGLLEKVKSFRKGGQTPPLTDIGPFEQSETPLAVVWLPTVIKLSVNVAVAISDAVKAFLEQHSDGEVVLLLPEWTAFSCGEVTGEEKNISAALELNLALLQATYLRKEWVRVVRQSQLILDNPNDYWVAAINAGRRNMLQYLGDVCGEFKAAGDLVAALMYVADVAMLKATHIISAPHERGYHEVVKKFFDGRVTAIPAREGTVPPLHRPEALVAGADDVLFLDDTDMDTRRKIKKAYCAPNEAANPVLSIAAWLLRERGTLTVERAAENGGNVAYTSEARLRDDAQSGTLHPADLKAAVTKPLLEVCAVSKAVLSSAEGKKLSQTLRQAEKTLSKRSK

[11] = molecular target: T5, Tyrosyl-tRNA synthetase, putative (Trypanosoma cruzi (strain CL Brener)); experiment: Trypanosoma cruzi tyrosyl tRNA synthetase (TcYRS) SOP; format: functional; settings: 30 µM
[12] = molecular target: Chromo domain-containing protein 1 (Saccharomyces cerevisiae (strain ATCC 204508 / S288c) (Baker's yeast)) (UniProt P32657); experiment: ScCHD-1 Enzyme Inhibition Assay; format: functional; settings: 30 µM; note: in the data most compounds retested in dose-response had high values
Sequence of Chromo domain-containing protein 1 (Saccharomyces cerevisiae (strain ATCC 204508 / S288c) (Baker's yeast)) (P32657 whole entry, the tested form may be a part): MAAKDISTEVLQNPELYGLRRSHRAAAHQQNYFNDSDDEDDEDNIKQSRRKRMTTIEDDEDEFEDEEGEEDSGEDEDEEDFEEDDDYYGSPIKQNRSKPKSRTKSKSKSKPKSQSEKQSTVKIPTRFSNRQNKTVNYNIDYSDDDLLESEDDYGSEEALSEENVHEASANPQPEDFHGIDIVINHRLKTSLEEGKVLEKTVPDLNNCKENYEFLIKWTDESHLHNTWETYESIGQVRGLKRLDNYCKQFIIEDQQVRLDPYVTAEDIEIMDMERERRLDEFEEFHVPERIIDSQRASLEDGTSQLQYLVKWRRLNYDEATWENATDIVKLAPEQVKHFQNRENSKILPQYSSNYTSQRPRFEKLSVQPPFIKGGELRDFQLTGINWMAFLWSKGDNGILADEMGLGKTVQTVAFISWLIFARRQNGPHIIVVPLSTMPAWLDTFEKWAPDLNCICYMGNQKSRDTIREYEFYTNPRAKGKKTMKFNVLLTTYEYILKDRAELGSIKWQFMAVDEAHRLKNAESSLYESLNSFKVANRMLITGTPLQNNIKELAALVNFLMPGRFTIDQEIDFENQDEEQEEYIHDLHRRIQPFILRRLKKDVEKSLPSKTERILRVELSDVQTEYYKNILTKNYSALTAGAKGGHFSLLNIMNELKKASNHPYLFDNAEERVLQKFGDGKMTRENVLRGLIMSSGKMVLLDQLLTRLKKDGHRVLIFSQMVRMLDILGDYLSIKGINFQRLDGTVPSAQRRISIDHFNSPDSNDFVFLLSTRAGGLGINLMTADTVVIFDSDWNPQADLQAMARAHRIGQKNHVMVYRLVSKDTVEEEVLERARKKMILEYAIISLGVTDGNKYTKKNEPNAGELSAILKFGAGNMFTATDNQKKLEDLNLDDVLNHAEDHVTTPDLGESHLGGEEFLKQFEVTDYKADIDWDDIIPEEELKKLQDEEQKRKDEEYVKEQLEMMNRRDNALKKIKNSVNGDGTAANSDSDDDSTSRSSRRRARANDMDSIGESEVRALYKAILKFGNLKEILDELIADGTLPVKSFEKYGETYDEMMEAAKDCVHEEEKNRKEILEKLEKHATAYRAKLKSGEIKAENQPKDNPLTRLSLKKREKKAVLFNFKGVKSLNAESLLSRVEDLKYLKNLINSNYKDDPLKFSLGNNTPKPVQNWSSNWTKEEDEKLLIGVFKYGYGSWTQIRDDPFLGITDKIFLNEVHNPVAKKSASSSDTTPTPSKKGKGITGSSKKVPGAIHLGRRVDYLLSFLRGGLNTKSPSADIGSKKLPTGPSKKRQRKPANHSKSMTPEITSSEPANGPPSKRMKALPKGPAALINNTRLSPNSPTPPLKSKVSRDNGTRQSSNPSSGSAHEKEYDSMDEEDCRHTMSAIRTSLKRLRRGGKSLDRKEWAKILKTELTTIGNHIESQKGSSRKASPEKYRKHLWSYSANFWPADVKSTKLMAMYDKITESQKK

Sequence of Protein translocase subunit SecA (Escherichia coli (strain K12)) (P10408 whole entry): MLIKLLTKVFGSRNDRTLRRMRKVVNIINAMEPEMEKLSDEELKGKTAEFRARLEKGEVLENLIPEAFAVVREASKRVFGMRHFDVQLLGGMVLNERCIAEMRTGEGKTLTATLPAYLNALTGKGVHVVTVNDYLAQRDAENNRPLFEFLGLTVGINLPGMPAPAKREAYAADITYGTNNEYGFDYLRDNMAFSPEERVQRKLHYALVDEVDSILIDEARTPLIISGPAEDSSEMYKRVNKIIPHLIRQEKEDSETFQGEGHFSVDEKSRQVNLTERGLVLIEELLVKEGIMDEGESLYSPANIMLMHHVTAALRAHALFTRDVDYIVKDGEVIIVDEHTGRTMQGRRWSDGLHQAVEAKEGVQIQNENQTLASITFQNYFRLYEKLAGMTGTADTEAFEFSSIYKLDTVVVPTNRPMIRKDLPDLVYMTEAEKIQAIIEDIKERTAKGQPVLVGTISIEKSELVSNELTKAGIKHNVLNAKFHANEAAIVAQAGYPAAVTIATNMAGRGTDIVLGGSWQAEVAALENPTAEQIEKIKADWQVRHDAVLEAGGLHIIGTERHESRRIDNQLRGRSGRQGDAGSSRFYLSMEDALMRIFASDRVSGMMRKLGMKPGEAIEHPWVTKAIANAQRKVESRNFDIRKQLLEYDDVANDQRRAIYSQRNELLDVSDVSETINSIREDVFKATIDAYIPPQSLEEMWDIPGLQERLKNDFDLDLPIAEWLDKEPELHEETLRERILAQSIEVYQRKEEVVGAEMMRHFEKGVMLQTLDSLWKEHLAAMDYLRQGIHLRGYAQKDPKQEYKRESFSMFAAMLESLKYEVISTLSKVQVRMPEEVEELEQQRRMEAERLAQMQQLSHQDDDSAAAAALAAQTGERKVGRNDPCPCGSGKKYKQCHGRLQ
Sequence of Sialic acid-binding Ig-like lectin 9 (Homo sapiens) (Q9Y336 whole entry): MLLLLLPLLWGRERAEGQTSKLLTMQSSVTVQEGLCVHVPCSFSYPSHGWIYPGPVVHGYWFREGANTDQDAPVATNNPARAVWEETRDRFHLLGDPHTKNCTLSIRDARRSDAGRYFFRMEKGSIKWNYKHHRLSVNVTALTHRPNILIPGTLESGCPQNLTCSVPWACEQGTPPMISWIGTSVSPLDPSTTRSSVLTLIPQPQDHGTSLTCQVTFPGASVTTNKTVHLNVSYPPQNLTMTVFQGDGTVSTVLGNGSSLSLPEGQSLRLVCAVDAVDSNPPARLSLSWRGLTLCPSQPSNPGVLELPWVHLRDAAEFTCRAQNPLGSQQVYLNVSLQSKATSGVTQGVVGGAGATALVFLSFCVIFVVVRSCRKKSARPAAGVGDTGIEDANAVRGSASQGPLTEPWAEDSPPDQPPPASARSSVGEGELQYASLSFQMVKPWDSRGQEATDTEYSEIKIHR

Structure (SMILES)	Percent Effect [1]	Percent Effect [2]	Percent Effect [3]	Percent Effect [4]	Percent Effect [5]	Percent Effect [6]	Percent Effect [7]	Percent Effect [8]	Percent Effect [9]	Percent Effect [10]	Percent Effect [11]	Percent Effect [12]
O=C1CC[C@H]2[C@H](CCN2Cc2ccccn2)N1CC1CCOCC1	-3.55%	9.09%	-4.23%	-1.65%	-5.63%	2.74%	3.35%	8.69%	-14%	-0.966%	2.5%	-0.494%
NCC1[C@H]2CN(CCc3ccccc3)C[C@@H]12 (some centres undefined)	-7.01%	14.3%	2.14%	-1.73%	-4.5%	-1.37%	11.1%	15.4%	-0.684%	6.76%	0%	-10.2%
Cc1cnn(C2CN(CC(O)c3ccc4c(c3)OCCO4)C2)c1 (centres undefined)			-4.61%									
COCCNC(=O)c1cn(C(C)(C)C)c2ncccc12	107%	6.67%	2.31%	-7.99%	0.197%	6.2%	11%	3.2%	4%	0%	10%	-17.6%
C[C@@H]1C(=O)NC[C@H]2CN(Cc3ccsc3)C[C@H]21	-2.31%	3.9%	-1.43%	1.3%	1.88%	-0.457%	-4.55%	-3.55%	-20.9%	6.76%	10%	-9.75%
